# Screening results from PubChem BioAssay.
# Sampled rows, rich in hits. Any-hit rate of the full collection: about 3%.
# VDR inh = blocks the human vitamin D receptor. VDR-SRC2-3 peptide fluorescence polarization, 2 h. 400,000 compounds, 0.93% hits. P11473. Potency, µM, without a hit: max response, negative = inhibition, most hits filed as inhibitors. AID 504847
#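 Fluorescence polarization assay of small-molecule disruption of VDR binding to coregulator peptide SRC2-3. Compounds and controls pin-transferred, then read after 2 h incubation at ambient room temperature.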
# PLK1 PBD block = blocks phosphopeptide binding to human PLK1 polo-box domain; 360,000 compounds, 2.8% hits; P53350; AID 720504; Plk1 PBD binding of FITC phosphopeptide, fluorescence polarization; Potency, µM, for the others: max response, negative = inhibition, actives largely listed as inhibitors; further: series mostly up to about 57 µM; nearly all actives have a fitted effect of over 65% in size
# GCN5L2 inh = inhibitors of human GCN5L2 histone acetyltransferase. Potency, µM (series often up to 58.9 µM), for inactives: at the highest dose activity change, negative = inhibition, hits mostly inhibitors. AID 504327. GCN5L2 HAT assay, ThioGlo1 CoA-SH fluorescence. 390,000 compounds, 0.21% hits
#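 ThioGlo1-coupled HAT assay: 20nM GCN5L2, 70uM acetyl-CoA, 75uM H3(1-25) peptide, pH 7.5. Fluorescence read at 340/540nm at start and after 20 min at room temperature.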
# ALOX12 inh = ALOX12 (human) lipoxygenase inhibition. purified 12hLO, xylenol orange hydroperoxide absorbance. P18054. Potency, µM (highest dose often 108 µM), for the others: at the highest dose activity change, negative = inhibition, usual class: inhibitors. 580,000 compounds, 1.1% hits
# Target sequence (P18054 whole entry, looked up): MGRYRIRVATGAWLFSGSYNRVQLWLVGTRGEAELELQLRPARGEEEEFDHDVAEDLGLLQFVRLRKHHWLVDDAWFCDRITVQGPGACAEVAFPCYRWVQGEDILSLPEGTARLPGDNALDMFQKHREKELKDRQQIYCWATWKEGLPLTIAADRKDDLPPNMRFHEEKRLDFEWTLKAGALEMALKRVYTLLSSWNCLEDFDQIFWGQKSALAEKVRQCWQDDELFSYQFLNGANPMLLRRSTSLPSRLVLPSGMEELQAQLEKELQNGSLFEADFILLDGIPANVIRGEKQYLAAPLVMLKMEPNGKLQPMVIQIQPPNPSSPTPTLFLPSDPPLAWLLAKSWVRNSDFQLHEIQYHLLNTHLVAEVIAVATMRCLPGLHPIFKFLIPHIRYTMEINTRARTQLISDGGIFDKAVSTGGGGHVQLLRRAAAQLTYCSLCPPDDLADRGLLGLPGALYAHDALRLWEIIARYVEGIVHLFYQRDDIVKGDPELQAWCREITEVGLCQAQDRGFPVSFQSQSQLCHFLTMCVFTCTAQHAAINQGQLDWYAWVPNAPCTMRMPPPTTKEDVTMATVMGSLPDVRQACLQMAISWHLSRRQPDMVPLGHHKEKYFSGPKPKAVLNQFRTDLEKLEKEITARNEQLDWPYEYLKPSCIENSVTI
#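 Hydroperoxide product was detected by ferrous iron/xylenol orange as the 573 to 405 nm absorbance ratio. Arachidonic acid at 40 uM (final) was turned over for 30 min at room temperature by 150 nM human 12hLO, pH 7.0 Hepes buffer, after 15 min compound preincubation.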
# * marks the source's active call; other numbers are inactive results; ? = inconclusive; / = no result given; ! = not confirmed by another sample; [ ] = remark or other dose. The call rests on the fitted dose curve; in most records, active means well fitted curve in the direction sought with a large enough effect; inconclusive means small, poorly fitted or top-dose-only effect, or another doubt; inactive means no such curve, though single readings can be large; an effect the other way counts as inactive or inconclusive. On the % scale 0 is the no-effect control and ±100 the full control effect; potency means the concentration at half of the fitted maximal effect.
SMILES,VDR inh,PLK1 PBD block,GCN5L2 inh,ALOX12 inh
Cc1c(C(=O)N2CCC(C)CC2)c(S(=O)(=O)NCc2ccc(F)cc2)c(C)n1C,/,/,/,0%
Cc1ccc(C(C)C)c(OCc2ccc(C(=O)N/N=C/c3ccc(O)cc3O)cc2)c1,-7%,-3%,-11%,-9%
CCCCC(=O)NC1(C(F)(F)F)C(=O)N(C2CCCC2)C(C)=C1C(=O)OC (stereo not drawn),/,/,/,-4%
CCOC(=O)C1=C(CC)Nc2ccccc2N=C1NC(=O)c1ccc(S(=O)(=O)N(C)C)cc1,-13%,2.7µM*,-1%,-15%
O=C(NCc1ccccc1)N1CCN(c2ccc(F)cc2)CC1,-25%,3µM*,0%,46%
COc1ccc(S(=O)(=O)c2c(N)n(Cc3ccco3)c3nc4ccccc4nc23)cc1,11%,?,-16%,0%
O=C(O)c1nn(-c2ccccc2)ccc1=O,-12%,12µM*,19%,?
Cc1ncc(CO)c(/C=N/NC(=O)c2ccc(Br)cc2)c1O,/,/,-20%,/
CCc1cc(C(c2ccc(OC)cc2)N2CCOCC2)c(NC(=O)c2ccco2)s1 (stereo not drawn),/,/,/,7.1µM*
CN1CCN(C2=C(Cl)C(=O)c3ccccc3C2=O)CC1,50µM*,9.5µM*,/,?
CCOC(=O)c1ccc(S(=O)(=O)Nc2nc3cc(S(=O)(=O)NC4=NCCCCC4)ccc3s2)cc1,?,24µM*,-12%,-12%
O=C(Nc1cc(S(=O)(=O)N2CCOCC2)ccc1N1CCCC1)c1ccc(F)cc1,40µM*,9.5µM*,-19%,40µM*
CC1(C)CC(=O)C2=C(C1)OC1=C(C(=O)CC(C)(C)C1)C2c1cccc(O)c1,/,/,/,-1%
COc1cc(OC)cc(-c2cc3cc4c(cc3cn2)OCO4)c1,8%,5%,-9%,/
COc1ccc(-n2nnnc2SCC(=O)N2CCN(C(=O)c3ccco3)CC2)cc1OC,-23%,19µM*,-3%,8%
Cn1c(=O)[nH]c(=O)c2c1nc(Nc1cccc(Cl)c1Cl)n2CC(=O)O,/,/,/,9%
CCOc1cc(C2C(C#N)=C(N)OC(C)=C2C(C)=O)c(Br)c(Br)c1OC(C)C (stereo not drawn),?,-30%,2%,/
COc1ccc(C(=O)CCN2CCN(c3ccccc3F)CC2)cc1,22µM*,11µM*,-8%,-9%
O=C(C#Cc1ccccc1)N[C@H]1CC[C@@]23CCCN2C(=O)CCC[C@H]3[C@H]1Cc1ccccc1,/,/,/,-9%
CC(C)c1ccc(C2c3[nH]c4ccccc4c3C[C@H]3C(=O)N(c4ccccc4C(=O)N4CCC[C@@H]4C(=O)O)C(=O)N23)cc1 (stereo partly drawn),-1%,42µM*,-29%,-26%
Cc1c(Br)c([N+](=O)[O-])nn1CCCC(=O)Nc1sc2c(c1C(N)=O)CCC(C)C2 (stereo not drawn),-17%,-25%,-2%,-4%
Cc1cc(O)c2c(c1)C(=O)[C@@]13Oc4c5c(c(O)c6c(O)cc(C)cc46)C(=O)C[C@H](O)[C@H]5[C@@H]1[C@@H](O)CC(=O)C3=C2O,-5%,3.4µM*,/,/
O=C(O)c1ccccc1C(=O)/C=C/c1ccc(Cl)cc1,/,/,/,18%
N#CC(c1nc2ccccc2nc1N1CCOCC1)S(=O)(=O)c1ccccc1 (stereo not drawn),-10%,-19%,0%,?
CCCN1CNC(=S)N(N2CN(CCC)CNC2=S)C1,/,/,/,13µM*
SMILES,VDR inh,PLK1 PBD block,GCN5L2 inh,ALOX12 inh
CCOC(=O)c1cc(-c2ccco2)nc2c1c(C)nn2-c1cccc(Cl)c1,1%,-13%,26%,14µM*!
CCc1ccc(NC(=O)C2CC3CCCC(C2)C3=O)cc1 (stereo not drawn),/,/,/,-3%
COc1ccc(C(=O)N2CCc3ccc(C(=O)NCc4ccccn4)cc32)cc1,/,/,/,75%
CCSc1nccc(-c2nn(-c3ccc(C)cc3)ccc2=O)n1,5%,-9%,-5%,0%
C=CCc1cc(CNC)cc(OC)c1OCC,/,/,/,5%
CC1(C)C(O)C=C[C@@]2(C)C1CC(=O)O[C@@]1(C)C3=CC(=O)OC(c4ccoc4)[C@]3(C)CCC21 (stereo partly drawn),45µM*,/,-6%,/
O=C(Nc1ccc(OC(F)F)cc1)c1cc(=O)[nH]c2ccccc12,/,/,/,60%
CCCC(=O)NC(NC1CCS(=O)(=O)C1)C(Cl)(Cl)Cl (stereo not drawn),-2%,27µM*,-2%,-9%
C/C(=N/O)c1cc(Cl)ccc1O,/,/,/,-17%
C=CCn1c(SCC)nc2sc3c(c2c1=O)CCc1ccccc1-3,-9%,-10%,-5%,21%
CC1=C[C@@H](CNC(=O)C(C)(C)C)[C@H](C(C)C)C[C@H]1CC(=O)N(C)Cc1cccnc1,/,/,/,9%[176 µM]
CC1CN(Cc2coc(-c3cccc(F)c3)n2)CCO1 (stereo not drawn),/,/,/,-1%
O=C(CCl)c1ccc(Cc2ncc(C(F)(F)F)cc2Cl)s1,?,2.4µM*,-14%,?
O=S(=O)(NCCCCCNS(=O)(=O)c1ccccc1)c1ccccc1,-22%,30µM*,-2%,-28%
Cc1ccc2c(COC(=O)c3cccs3)cc(=O)oc2c1C,/,/,/,-23%
CCN(CC)S(=O)(=O)c1ccc(C)c(NC(=S)N2CCN(c3ccccn3)CC2)c1,-1%,30µM*,-6%,14%
Cc1ccc(S(=O)(=O)N(C)c2nc3ccccc3[nH]c2=S)cc1,?,11µM*,?,?
CCOC(=O)N1CCN(Cc2nc3c(c(=O)[nH]c(=O)n3C)n2Cc2c(F)cccc2Cl)CC1,/,/,/,32%
COCCN(C(=S)Nc1ccc(OC)c(Cl)c1)C1CCN(C(C)C)CC1,-5%,13µM*,0%,24%
CSc1ccccc1C(=O)O,/,/,/,6%
O=[N+]([O-])c1ccc(C2Nc3cccc4cccc(c34)N2)cc1,-21%,-7%,-6%,40µM*
COc1ccc(CN2CCC(C(=O)NC(C)c3cccc4ccccc34)CC2)cc1 (stereo not drawn),/,-15%,/,/
CS(=O)(=O)Nc1ccccc1NC(=O)CCCc1ccccc1,/,/,/,-10%
COc1cccc(C(=O)N2CCN(C(=O)c3cccc4ccccc34)CC2)c1OC,11%,-2%,-3%,-15%
C=CCNC(=O)Nc1cc(Cl)ccc1OC,-10%,27µM*,-2%,2%
SMILES,VDR inh,PLK1 PBD block,GCN5L2 inh,ALOX12 inh
CCn1c(SCC(=O)NCc2ccco2)nnc1C1CCCC1,-4%,-12%,-22%,0%
COc1cc(CN2CCC(C)(NC(C)=O)CC2)cc(Nc2ccccc2)c1,/,/,/,13µM*
COc1ccc2nc(Nc3nc(C)cc(C)n3)nc(C)c2c1,/,/,/,47%
O=C1Nc2ccccc2NC(c2cccc(Br)c2)=C1N(C(=O)C(=O)c1cccs1)c1ccccc1,/,/,/,-10%
CCN(c1ccccc1)C1SC(=O)N(c2ccccc2)C1=O (stereo not drawn),-2%,/,/,/
COc1ccc(-c2noc([C@@H]3Cc4nc[nH]c4CN3C(=O)NC3CCCCC3)n2)cc1,/,/,/,3.5µM*
CC(c1ccccc1)N1C(=O)c2ccc(C(=O)Nc3ccc(Br)cc3C(=O)O)cc2C1=O (stereo not drawn),?,24µM*,-8%,/
Clc1ccc(CN2CCCCCC2)cc1,-6%,-7%,-9%,0.79µM*
O=C(CSc1cc(Cl)ccc1Cl)NC1CCS(=O)(=O)C1 (stereo not drawn),/,/,/,-7%
COc1ccc(C(=O)N2CCC(c3nn(-c4ccc(Cl)cc4)c(=O)[nH]3)CC2)cc1,/,/,/,35µM*
O=C1/C(=C/c2ccc(O)c(O)c2)SC(=S)N1Nc1ccccc1,12%,8%,-29%,/
CN(C)c1ccc(NCc2cccc(Br)c2)cc1,/,/,/,7.9µM*
